# Source: PubChem BioAssay (National Center for Advancing Translational Sciences (NCATS))
# IL-1B inflam inh – inhibitors of inflammasome signaling (IL-1 beta secretion); actives 4.7% (n = 360,000); THP-1 LPS/ATP IL-1B secretion, AlphaLISA, 16 h; stronger effect = lower value; activity change, % at 57.5 µM; AID 743279; in the data active means activity change below about -50%; inconclusive means mostly about -30% to -49%
#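 Secreted IL-1B measured by AlphaLISA bead assay after 16 h compound exposure of THP-1 cells; compounds (final up to 57.5 uM) added 1 h before LPS (250 ng/mL) and ATP (1.25 mM) stimulation; lower signal means less secretion.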
# HT1080 IDH1KD tx – kills HT-1080 cells with IDH1 knockdown | HT-1080 IDH1 knockdown viability, ATP luminescence, 48 h | Potency, µM (series often up to 46.1 µM), most hits filed as cytotoxic | actives 2% (n = 360,000)
#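 After a 2 h attachment period, IDH1KD HT-1080 cells took pin-transferred compound for 48 h at 37 °C; ATP-based luminescence after 10 min room-temperature reagent incubation reported viability.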
# DT40 TDP1 no CPT – qHTS for Inhibitors of human tyrosyl-DNA phosphodiesterase 1 (TDP1): qHTS in cells in absence of CPT; DT40 Tdp1-/- hTDP1 cells, no CPT, ATP luminescence, 48 h; actives 15% (n = 420,000); Potency, µM (series often up to 46.2 µM), actives largely listed as inhibitors; further: nearly all actives have a fitted effect of over 55% in size
#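 Cells were dispensed at 400 per well, compounds added by pin tool, plates incubated ≥48 hr at 37 °C, then CellTiter-Glo added for 30 min at room temperature before luminescence reading. Line: DT40 Tdp1-/- complemented with hTDP1; camptothecin omitted.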
# HT1080NT lethal – kills 2HG-producing HT-1080-NT fibrosarcoma cells; HT-1080-NT fibrosarcoma viability, CellTiter-Glo ATP luminescence, 48 h; Potency, µM (series often up to 46.1 µM), hits mostly cytotoxic; actives 1.6% (n = 360,000);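 further: NT is the 2HG producing partner of a matched IDH1 knockdown line; nearly all actives have a fitted effect of over 55% in size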
#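 Read-out is CellTiter-Glo luminescence after 10 minutes at room temperature, following 48 hours' compound treatment of HT-1080-NT cells (750 cells/well, RPMI, 5% FBS, 37 degrees C).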
# uPA surface inh – cell surface uPA generation inhibition; cell surface uPA generation assay, qHTS; Potency, µM (top dose mostly 38.3 µM), usual class: inhibitors; actives 0.31% (n = 330,000); active means well fitted inhibition curve with a large enough effect; inconclusive means small, poorly fitted or top-dose-only effect; inactive means no such curve, though single readings can be large or run the other way; tested in mouse RAW 264.7 cells; further: nearly all actives have a fitted effect of over 55% in size
# DT40 TDP1 CPT – DT40-hTDP1 cell growth loss with CPT; chicken DT40 Tdp1-/-;hTDP1 cells + 20 nM CPT, ATP luminescence, 48 h; actives 12% (n = 420,000); Potency, µM (highest dose often 46.2 µM), actives largely listed as inhibitors; further: nearly all actives have a fitted effect of over 55% in size
#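 Chicken DT40 Tdp1-/- cells complemented with human TDP1, 400 cells/well, exposed to compounds plus 20 nM camptothecin for at least 48 h at 37 C; viability read as ATP content by CellTiter-Glo luminescence.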
# Numbers stand for hits; – = inactive; ? = inconclusive; · = no result shown. Most compounds without a hit are left out; they make up all but 19% or so of the library. Unless noted, the call rests on the fitted dose curve; in most records, active means well fitted curve in the direction sought with a large enough effect; inconclusive means small, poorly fitted or top-dose-only effect, or another doubt; inactive means no such curve, though single readings can be large; an effect the other way counts as inactive or inconclusive.
SMILES,IL-1B inflam inh,HT1080 IDH1KD tx,DT40 TDP1 no CPT,HT1080NT lethal,uPA surface inh,DT40 TDP1 CPT
N#Cc1cc2c(=O)n3ccccc3nc2n(-c2ccccc2Cl)c1=O,–,?,?,?,?,7.3µM
Nc1nc2[nH]c(=O)[nH]c2c(=O)[nH]1,·,·,–,·,·,–
CNc1ccc2ncc(-c3cccc(C(=O)N(C)C)c3)n2n1,–,–,11.6µM,–,·,?
Cc1ccc(CNC(=O)c2cc3cc(C)ccc3n2C)cc1,·,·,–,·,·,–
CCn1cc(CCC(=O)NCc2cccc(OC)c2OC)c2ccccc21,–,–,16µM,–,–,18µM
Cc1c(-n2c(SCC(=O)C(C)(C)C)nc3ccccc3c2=O)c(=O)n(-c2ccccc2)n1C,–,–,–,–,–,?
Cc1nn(C)cc1CN(C)C(=O)C1CCC(=O)N(CCc2cccc(F)c2)C1 (stereo not given),–,–,–,–,·,–
CC(C)c1cc(N2CCC(=O)NC2=O)cc(C(=O)O)c1O,–,–,–,–,–,–
COc1cccc(CNC(=O)C2CCN(c3ncnc4c3nc3n4CCCCC3)CC2)c1,–,–,?,–,–,–
CC(C)N1CCC(N2CCN(CC#Cc3ccccc3)CC2CCO)CC1 (stereo not given),–,–,?,–,–,–
CCCc1cc(-c2nc(-c3ccc(Cl)cc3)cs2)ccn1,–,–,18µM,–,–,18µM
COc1cc(-c2nnc3sc(-c4cccs4)nn23)cc(OC)c1OC,–,–,12µM,–,–,?
CCOc1cc(N2CCOCC2)c(OCC)cc1NC(=O)Cc1cccc2ccccc12,–,?,?,–,–,?
CCc1nc2ccc(C(=O)NCc3ccccc3OC)cn2c1N(CC)CCOC,–,–,16µM,–,·,16µM
O=C(CSc1nc(-c2cccs2)cc(C(F)(F)F)n1)Nc1cc(OCC(F)(F)F)cc([N+](=O)[O-])c1,–,16µM,18µM,?,–,?
COc1cccc(/C=C/C(=O)c2c(O)cc(C)oc2=O)c1O,-81,–,?,–,–,?
COc1ccc(-c2nc(-c3ccccc3)c(-c3ccccc3)[nH]2)cc1Br,·,·,13µM,·,·,18µM
O=C(NCCc1csc(-c2cccnc2)n1)c1ccco1,–,–,–,–,–,–
CCc1ccc(CN(C)C(=O)CCc2nnc(COc3ccccc3)o2)cc1,–,–,?,–,–,?
CC(=O)c1ccc(NC(=O)CSc2nnc(N)s2)cc1,·,·,–,·,·,–
O=C(NCc1cccc(Cl)c1)C1Cc2c(-c3ccc(Cl)cc3)ccnc2O1 (stereo not given),–,–,?,–,·,?
O=CNc1c(Cl)cc2c(c1Cl)Cc1cc([N+](=O)[O-])ccc1-2,–,–,11.6µM,–,–,11.6µM
N#Cc1c(-c2cccnc2)cc(-c2ccccc2)nc1N,–,?,?,–,?,–
Cc1nnc(Sc2cc(NCCO)c([N+](=O)[O-])c3nonc23)s1,–,?,2.3µM,?,–,3.3µM
COCCCN1C(=O)C(CC(=O)NCCN2CCOCC2)CC(C(=O)N(C)C)=C1C (stereo not given),–,–,–,–,·,–
SMILES,IL-1B inflam inh,HT1080 IDH1KD tx,DT40 TDP1 no CPT,HT1080NT lethal,uPA surface inh,DT40 TDP1 CPT
Cc1cccc(-n2c(O)c(C=NCc3ccccn3)c3ccccc3c2=O)c1,?,–,?,–,–,18.4µM
COc1cccc(NCc2cc(=O)oc3cc(C)c(C(C)C)cc23)c1,–,?,–,–,–,?
CCc1ccccc1NC(=O)C(=O)NCC(c1cccnc1)N1CCc2ccccc21 (stereo not given),·,·,20.6µM,·,·,?
CCC1CCc2c(sc3ncnc(N4CCOCC4)c23)C1 (stereo not given),–,–,18.4µM,–,–,?
OCC1(Cc2cccc(C(F)(F)F)c2)CCN(Cc2cc3ccccc3o2)CC1,-136,18µM,16µM,21µM,–,?
O=C(/C=C/c1cccs1)Nc1sc2c(c1C(=O)O)CCCC2,–,?,–,–,–,–
